EWS-Fli inh: blocks EWS/Fli oncoprotein-driven transcription; A673 NR0B1-luciferase reporter, viability-normalised; AID 651661; 0.67% of 350,000 active; inhibition, % at 12.6 µM;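 active means mean inhibition of at least 50% after viability correction, with every replicate also passing that limit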;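 further: firefly luciferase signal divided by Alamar Blue viability fluorescence both relative to DMSO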
F508del corr: CFTR F508del correction in bronchial cells; CFBE cells, YFP halide quenching; stimulated with forskolin plus potentiator P3; % fluorescence drop versus neutral controls; activity (quench increase), % at 7.58 µM; 0.36% of 350,000 active; AID 720511;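 active means mean added fluorescence quench of at least 8% versus neutral control, with both replicates also reaching 8%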;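 further: cells transiently co-express mutant CFTR-F508del with the halide-sensitive YFP; corrector assay measuring rescue of mutant channel to the surface after 24 h compound exposure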
PAX8 reporter: PAX8 transcriptional activity inhibition; RMG-I TPO-luciferase reporter, SteadyGlo, 24 h; inhibition, % at 12.6 µM; 1.2% of 360,000 active;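 active means mean replicate inhibition at least 60% with every replicate also reaching 60%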;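 further: luciferase light reporting Pax8 driven TPO promoter activity; plate controls were median of neutral control wells for no effect and mitoxantrone controls for full effect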
LGR2 antag: inhibitors of bursicon-induced Drosophila LGR2 receptor cAMP signaling; HEK293 LGR2, CRE-luciferase, bursicon-stimulated, 4 h; inhibition, % at 9.99 µM; 0.35% of 380,000 active; AID 720647;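 active means drop in luminescence signal, shown as inhibition above about 50% in the replicate tests, limit read from the data, passing the limit was not always enough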;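 further: agonist challenge used bursicon conditioned medium at about half maximal strength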
Active calls of the source: *; ? = inconclusive; . = no result given. Rows were chosen to be rich in hits. Some 1.8% of all compounds tested hit in one or more screens of this group.

SMILES | EWS-Fli inh | F508del corr | PAX8 reporter | LGR2 antag
CC(C)OC(=O)c1ccc(NCc2cc(O)ccc2O)cc1 | 69* | -2 | 40 | .
Cc1cccc(N2CCN(C(=O)c3cc(S(=O)(=O)N4CCOCC4)cn3C)CC2)c1C | 13 | 2 | 4 | 3
Cc1ccc(S(=O)(=O)N(C)C[C@H]2OCCCC[C@H](C)Oc3ccc(NS(=O)(=O)c4cccs4)cc3C(=O)N([C@@H](C)CO)C[C@H]2C)cc1 | -4 | -1 | 17 | 2
Cc1ccccc1-c1nnc(-c2cccc3ccccc23)o1 | -27 | 0 | -11 | -63
COc1ncnc2c1ncn2CCCNCCCN1CCCC1=O | 2 | -1 | 72* | -19
Cc1sc2ncnc(Sc3nnnn3-c3ccccc3)c2c1C | . | . | . | 66*
Fc1cccc(-c2ccc(C3[C@H]4CNC[C@@H]3N4CC3CCOCC3)cc2)c1 (some centres not stated) | . | 2 | . | -28
COc1ccc(NC(=O)CN2C(=O)NC3(CCCc4ccccc43)C2=O)c(OC)c1 (configuration not stated) | -1 | -4 | 5 | 2
COc1ccc(C2NC(C(=O)O)Cc3c2[nH]c2ccccc32)cc1CN1CCN(c2ccc(F)cc2)CC1 (configuration not stated) | 12 | -1 | 26 | 8
O=C(C[C@H]1CC[C@H]2[C@@H](COC[C@@H](O)CN2S(=O)(=O)c2cccc(Cl)c2)O1)Nc1ccccc1 | -2 | -1 | -8 | 3
Cn1cnnc1Sc1ccc(/C=C/C(=O)c2ccc(O)cc2)cc1[N+](=O)[O-] | 69* | -2 | 1 | 66*
C[C@H]1CCCCO[C@H](CN(C)Cc2ccc(Cl)c(Cl)c2)[C@@H](C)CN([C@@H](C)CO)C(=O)c2cc(NC(=O)Nc3ccccc3)ccc2O1 | 14 | -3 | 85* | 4
CCc1ccc(NS(=O)(=O)c2cc3[nH]c(=O)c(=O)[nH]c3cc2C)cc1 | 18 | -1 | 9 | -6
N#C[C@@H]1[C@H](c2ccc(-c3cccc(F)c3)cc2)[C@H](CO)N1C(=O)NC1CCCC1 | 15 | 8.6* | 3 | 38
C[C@H]1CN([C@@H](C)CO)C(=O)Cc2cc(NC(=O)Nc3ccc(C(F)(F)F)cc3)ccc2O[C@H]1CN(C)C(=O)Nc1ccc(C(F)(F)F)cc1 | 16 | 3 | 86* | 13
C[C@H](CO)N1C[C@H](C)[C@@H](CN(C)Cc2ccc(C(F)(F)F)cc2)Oc2ccc(NC(=O)Nc3ccccc3)cc2C1=O | 10 | -3 | . | -4
O=C(Nc1cnn(C23CC4CC(CC(C4)C2)C3)c1)c1cnn2c(C(F)(F)F)cc(-c3ccco3)nc12 | 7 | 1 | . | 79*
CC(C)CCNC(=O)C(c1ccncc1)N(Cc1cccs1)C(=O)Cn1nnc(-c2ccc(F)cc2)n1 (configuration not stated) | . | . | 80* | .
Cc1cc(NC(=O)c2ccc3c(c2)OCCO3)ccc1NC(=O)c1cc2ccccc2o1 | -52 | -5 | -16 | ?
Cc1ccc(S(=O)(=O)Nc2ccc3c(c2)C(=O)N([C@@H](C)CO)C[C@H](C)[C@@H](CN(C)S(=O)(=O)c2ccccc2)OCCCC[C@H](C)O3)cc1 | 5 | 1 | 57 | 13
COc1ccc(CNC(=O)C(=O)NCCC2CCCCN2S(=O)(=O)c2ccccc2)cc1 (configuration not stated) | 6 | -3 | 40 | 10
COC(=O)c1ccc(CS(=O)(=O)c2ccc(F)cc2)o1 | 7 | 9.5* | -16 | -6
CS(=O)(=O)c1sc(C#N)c2c1C(=O)CC(c1ccccc1)C2 (configuration not stated) | 42 | -15 | 131* | 58*
C[C@@H]1CCCCO[C@@H](CN(C)Cc2ccc(Cl)c(Cl)c2)[C@@H](C)CN([C@@H](C)CO)C(=O)c2cc(NC(=O)NC3CCCCC3)ccc2O1 | -5 | 3 | 53 | 8
C[C@H]1CCCCO[C@H](CN(C)CC2CCCCC2)[C@@H](C)CN([C@@H](C)CO)C(=O)c2cc(NC(=O)Nc3ccc(F)cc3)ccc2O1 | 49 | -2 | 68* | 13
SMILES | EWS-Fli inh | F508del corr | PAX8 reporter | LGR2 antag
C[C@@H]1CN([C@@H](C)CO)C(=O)c2cc(N(C)C)ccc2O[C@@H](C)CCCCO[C@H]1CN(C)S(=O)(=O)c1ccc(F)cc1 | 0 | -2 | 88* | 8
N#Cc1cccc(-c2ccc([C@@H]3[C@H](CO)N4CCCCN(C(=O)Nc5cccc(F)c5)C[C@@H]34)cc2)c1 | 26 | -5 | 35 | 96*
CC(C)(C)c1csc(NC(=O)Cc2cccs2)n1 | -24 | 9.7* | -39 | -19
COc1ccccc1S(=O)(=O)N(C)C[C@H]1Oc2cc(C#CCC3CCCC3)ccc2S(=O)(=O)N([C@H](C)CO)C[C@@H]1C | -8 | 0 | 73* | 23
CN(C)C(CNC(C(=O)Nc1ccc(F)cc1)c1ccccc1)c1ccccc1 (configuration not stated) | -68 | 0 | -6 | 1
O=C1C(=C(c2ccccc2)N2CCOCC2)Cc2ccccc21 | 60* | -2 | 113* | 107*
CCC(Sc1ccc(Cl)cc1)C(=O)Nc1nnc(-c2cccc([N+](=O)[O-])c2)s1 (configuration not stated) | -1 | -3 | -1 | 12
O=C(C[C@@H]1C[C@@H]2c3cc(NC(=O)Nc4ccccc4F)ccc3O[C@@H]2[C@@H](CO)O1)NCc1ccc(Oc2ccccc2)cc1 | -1 | 1 | -1 | -10
CCCC(=O)N1CCN(c2ccc(NC(=O)c3cc4ccccc4o3)cc2)CC1 | . | . | . | 22
COc1ccc(CN(C)C[C@@H]2OCCCC[C@H](C)Oc3ccc(NC(=O)Nc4cccc5ccccc45)cc3C(=O)N([C@H](C)CO)C[C@H]2C)cc1 | 3 | 0 | 80* | .
Cc1ccc(S(=O)(=O)N2CCN(C(=O)C(C)Cn3cncn3)CC2)cc1 (configuration not stated) | -9 | 1 | -2 | -5
C[C@H](CO)N1C[C@H](C)[C@H](CN(C)CC2CC2)Oc2cc(C#C[C@@H](C)O)ccc2S1(=O)=O | -9 | -5 | . | -3
CCCOc1ccc(/C=N/NC(=O)CSCc2ccc([N+](=O)[O-])cc2)cc1OCC | -9 | -1 | 83* | -7
Cc1ccccc1-c1ccc(C2[C@@H]3CN(C(=O)c4cnccn4)C[C@H]2N3)cc1 (some centres not stated) | -13 | -1 | 5 | -8
Cc1ccc(-c2nc(-c3ccncc3)no2)c(Cl)c1 | 56* | -1 | -34 | 75*
Cc1noc(C)c1NC(=O)Nc1cccc2c1O[C@H](CN(C)Cc1ccccc1)[C@@H](C)CN([C@H](C)CO)C2=O | -4 | 0 | 25 | -10
CCCN1CCC(=NNc2ccc(S(=O)(=O)N(CC)CC)cc2[N+](=O)[O-])CC1 | 61* | 5 | 35 | -8
Cc1ccccc1S(=O)(=O)N1CC(=O)N2[C@H](CO)[C@H](c3ccc(C#CCC(C)C)cc3)[C@@H]2C1 | 0 | 1 | -30 | 14
COc1cccc(Nc2nc(-c3sc(NC(=O)CC(C)C)nc3C)cs2)c1 | 3 | 4 | 9 | -11
O=[N+]([O-])c1c(NCc2ccco2)ccc2nonc12 | 5 | 1 | 30 | 6
CCOC(=O)N1CCC(NC(=O)c2ccc3c(c2)N=C(CC)c2cc(C)ccc2S3)CC1 | . | 1 | 48 | 10
O=C(Nc1ccccc1)N1CC(=O)N2[C@H](CO)[C@@H](c3ccc(C#CC4CCCC4)cc3)[C@H]2C1 | 7 | -1 | . | 14

Screens deposited in PubChem by Broad Institute.
